Measurements: PubChem BioAssay (Tox21)
Inconclusive results are not listed. Calls of active or inactive are those of the source. Unless noted, the call rests on the fitted dose curve; in most records, active means well fitted curve in the direction sought with a large enough effect in the repeat runs; inconclusive means weak or mixed curves; inactive means no such curve, though single readings can be large; an effect the other way counts as inactive or inconclusive.

How the values were obtained:
[1] = qHTS assay to identify small molecule agonists of the hypoxia (HIF-1) signaling pathway - cell viability counter screen (AID 1224844; calls by dose curve; further: nearly all actives have a fitted effect of over 50% in size)
Summary of the method: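 HRE-bla ME-180; 0.5% dFBS; cpd 17 h, 37C, 5% CO2; CellTiter-Glo lum., 30 min RT, post-FRET read, same wells.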

[2] = qHTS assay to identify small molecule agonists of H2AX (AID 1224845; active means well fitted activation curve with a large enough effect in the signal ratio in the repeat runs, not every such curve was filed as active; the % refers to the signal ratio)
Summary of the method: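 Wild-type CHO-K1 cells plated overnight, then exposed 3 hr at 37C to compounds at 15 concentrations (0.76% DMSO). Lysed, then HTRF anti-pH2AX(S139)-cryptate/anti-H2AX-d2 detection after 24 hr at room temperature; emissions 665 and 620 nm.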

[3] = qHTS assay to identify small molecule agonists of the hypoxia (HIF-1) signaling pathway (AID 1224846; active means well fitted activation curve with a large enough effect in the signal ratio in the repeat runs, not every such curve was filed as active; the % refers to the signal ratio)
Summary of the method: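 Reporter induction in HRE-bla ME-180 cells is taken as agonism: cells sit 5 hrs after plating, receive compounds or DMSO only, incubate 17 hrs at 37C under 5% CO2, and are loaded with CCF4-AM for beta-lactamase FRET measurement.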

[4] = qHTS assay to identify small molecule agonists of H2AX - cell viability counter screen (AID 1224847; calls by dose curve; further: top concentration of the series differs between compounds; nearly all actives have a fitted effect of over 30% in size)
Summary of the method: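 Cells plated first: CHO-K1, 1000 per well in 10% FBS medium, incubated overnight at 37C. Then 15-point compound titration added (final DMSO 0.76%) for 3 hr. Finally CellTiter-Glo added and luminescence read.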

[5] = qHTS RealTime-Glo MT Cell Viability Assay in HepG2 cells - 24 hour (AID 1224867); further: nearly all actives have a fitted effect of over 50% in size
Summary of the method: (§1)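 Compound treatment began 5 h after plating HepG2 cells (600/well) with NanoLuc luciferase and prosubstrate. Plates stayed at 37 C for 40 h; luminescence was captured at six time points, 0 h through 40 h.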

[6] = qHTS RealTime-Glo MT Cell Viability Assay in HEK293 cells - 32 hour (AID 1224868); further: top concentration of the series differs between compounds; nearly all actives have a fitted effect of over 50% in size
Summary of the method: (§2)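 Quantitative high-throughput screen of the Tox21 10K library in HEK293: cells and RealTime-Glo reagents plated together, compound added at 5 h, luminescence monitored through 40 h at 37 C.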

[7] = A CellTox Green Cytotoxicity Assay to monitor cytotoxicity in HEK293 cells - 0 hour (AID 1224869); further: nearly all actives have a fitted effect of over 50% in size
Summary of the method: (§3)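 Tox21 screen in HEK293: membrane-impermeant cyanine dye fluoresces on binding dead-cell DNA; compound pinned 5 h post-seeding, plates held at 37 C, signal read repeatedly through 40 h.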

[8] = qHTS RealTime-Glo MT Cell Viability Assay in HepG2 cells - 40 hour (AID 1224870); further: nearly all actives have a fitted effect of over 50% in size
Summary of the method: (§4)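 HepG2 cells mixed with RealTime-Glo MT reagents (NanoLuc plus cell-permeant prosubstrate) were seeded at 600 cells/well, incubated 5 h at 37 C/5% CO2, then pinned with compounds in DMSO; nonlytic luminescence tracked viability during 40 h treatment.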

[9] = A CellTox Green Cytotoxicity Assay to monitor cytotoxicity in HEK293 cells - 40 hour (AID 1224871); further: nearly all actives have a fitted effect of over 45% in size
Summary of the method: as §3

[10] = qHTS RealTime-Glo MT Cell Viability Assay in HEK293 cells - 16 hour (AID 1224872)
Summary of the method: as §2

[11] = A CellTox Green Cytotoxicity Assay to monitor cytotoxicity in HEK293 cells - 24 hour (AID 1224875); further: nearly all actives have a fitted effect of over 45% in size
Summary of the method: as §3

[12] = A CellTox Green Cytotoxicity Assay to monitor cytotoxicity in HepG2 cells - 16 hour (AID 1224876); further: nearly all actives have a fitted effect of over 45% in size
Summary of the method: (§5)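 Measurements at 0, 8, 16, 24, 32 and 40 h of treatment captured CellTox Green fluorescence in HepG2 cells that had been co-plated with reagent and preincubated 5 h at 37 C/5% CO2.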

[13] = qHTS RealTime-Glo MT Cell Viability Assay in HepG2 cells - 32 hour (AID 1224877); further: nearly all actives have a fitted effect of over 55% in size
Summary of the method: as §1

[14] = A CellTox Green Cytotoxicity Assay to monitor cytotoxicity in HepG2 cells - 24 hour (AID 1224878); further: nearly all actives have a fitted effect of over 45% in size
Summary of the method: as §5

[15] = A CellTox Green Cytotoxicity Assay to monitor cytotoxicity in HepG2 cells - 40 hour (AID 1224879); further: nearly all actives have a fitted effect of over 40% in size
Summary of the method: as §5

[16] = qHTS RealTime-Glo MT Cell Viability Assay in HEK293 cells - 0 hour (AID 1224880)
Summary of the method: (§6)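 HEK293 + NanoLuc + prosubstrate, 600 cells/well; 5 h, 37 C/5% CO2; compound 23 nL in DMSO by pintool; 37 C; luminescence read at 0, 8, 16, 24, 32 and 40 h time points.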

[17] = qHTS assay to identify small molecule antagonists of the estrogen related receptor (ERR) signaling pathway from Tox21 library (AID 1224848); further: nearly all actives have a fitted effect of over 50% in size
Summary of the method: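 First, 2,000 ERR cells per well were plated and held 6 h at 37 C/5% CO2. Next, compounds in DMSO were pinned in and left 18 h at 37 C. Finally, ONE-Glo was added and luminescence read after 30 min at room temperature.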

[18] = qHTS assay to identify small molecule agonists of the estrogen related receptor (ERR) signaling pathway from Tox21 library (AID 1224849; calls by dose curve; further: nearly all actives have a fitted effect of over 15% in size); conditions: ERR reporter cell line, ONE-Glo luciferase, 18 h; at 92.4 µM (top of the series) unless noted
Summary of the method: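 Tox21 compounds tested for ERR agonism in an NTP reporter cell line: 18 h treatment at 37 C, then ONE-Glo luminescence.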

[19] = qHTS RealTime-Glo MT Cell Viability Assay in HepG2 cells - 8 hour (AID 1224873); further: nearly all actives have a fitted effect of over 55% in size
Summary of the method: as §4

[20] = qHTS RealTime-Glo MT Cell Viability Assay in HEK293 cells - 40 hour (AID 1224874); conditions: RealTime-Glo luminescence; max response: stronger effect = lower value; further: nearly all actives have a fitted effect of over 50% in size
Summary of the method: as §6
On the % scale 0 is the no-effect control and ±100 the full control effect.

O=C(NC(=O)c1c(F)cccc1F)Nc1cc(Cl)c(OC(F)(F)C(F)F)c(Cl)c1
inactive: Potency [1] | Potency [2] | outcome [3] | Potency [4] | Potency [5] | Potency [6] | Potency [7] | Potency [8] | Potency [9] | Potency [10] | Potency [11] | Potency [12] | Potency [13] | Potency [14] | Potency [15] | Potency [16]

Cc1ccc(C(=O)Cl)cc1
inactive: Potency [1] | Potency [2] | outcome [3] | Potency [4] | Potency [17] | activity change, positive = activation [18] 7.48% | Potency [5] | Potency [6] | Potency [7] | Potency [8] | Potency [9] | Potency [10] | Potency [19] | max response [20] -5.57% | Potency [11] | Potency [12] | Potency [13] | Potency [15] | Potency [16]

COP(=O)(CCC(=O)NCO)OC
inactive: Potency [1] | Potency [2] | outcome [3] | Potency [4] | Potency [17] | activity change, positive = activation [18] 3.27% | Potency [5] | Potency [6] | Potency [7] | Potency [8] | Potency [9] | Potency [10] | Potency [19] | max response [20] 14% | Potency [11] | Potency [13] | Potency [14] | Potency [15] | Potency [16]
